Shown are actives, neighbours in structure and some others; about 2.6% of the full set was active somewhere.
PABP FP inh: PABP poly(A) RNA binding inhibitors, primary screen, biochemical, fluorescence polarization, uHTS | calls only at 35 µM | actives 1% (n = 290,000) | Polyadenylate-binding protein 1 (Homo sapiens), P11940;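 further: calls also rest on retests at 20 µM and on dose response follow-up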
Target sequence (P11940 whole entry, looked up): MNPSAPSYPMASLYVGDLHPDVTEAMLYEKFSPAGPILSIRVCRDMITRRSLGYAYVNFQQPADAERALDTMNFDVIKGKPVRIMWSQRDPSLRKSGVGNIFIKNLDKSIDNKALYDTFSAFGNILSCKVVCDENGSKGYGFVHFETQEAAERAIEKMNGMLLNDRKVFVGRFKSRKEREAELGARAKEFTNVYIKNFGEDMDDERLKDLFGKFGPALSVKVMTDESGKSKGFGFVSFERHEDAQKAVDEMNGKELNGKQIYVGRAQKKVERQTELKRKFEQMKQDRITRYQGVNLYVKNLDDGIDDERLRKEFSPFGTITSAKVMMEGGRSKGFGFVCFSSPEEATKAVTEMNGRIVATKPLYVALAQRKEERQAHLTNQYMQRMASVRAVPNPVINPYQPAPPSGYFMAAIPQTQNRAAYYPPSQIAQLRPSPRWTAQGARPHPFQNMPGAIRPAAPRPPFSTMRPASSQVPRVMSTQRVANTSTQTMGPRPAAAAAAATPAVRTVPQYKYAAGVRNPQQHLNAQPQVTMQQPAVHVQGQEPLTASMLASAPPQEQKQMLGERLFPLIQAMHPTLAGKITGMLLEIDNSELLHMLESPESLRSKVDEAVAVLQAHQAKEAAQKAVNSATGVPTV
A3G deaminase: APOBEC3G DNA deaminase inhibitors, primary screen, biochemical, fluorescence, single-stranded DNA substrate, uHTS; actives 0.28% (n = 330,000); DNA dC->dU-editing enzyme APOBEC-3G (Homo sapiens), Q9HC16; AID 493012, 2011; recombinant A3G, ssDNA deamination FAM/TAMRA fluorescence; inhibition, % at 20 µM;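 active means inhibition of at least 40% at 20 µM, with no more than 30% in the related APOBEC3A deaminase screen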
APOBEC3A inh: APOBEC3A ssDNA deaminase inhibitors, primary screen, selectivity assay for APOBEC3G inhibitor project, biochemical, FAM/TAMRA oligo cleavage fluorescence; DNA dC->dU-editing enzyme APOBEC-3A (Homo sapiens), P31941; recombinant A3A, FAM/TAMRA ssDNA deamination fluorescence; actives 0.41% (n = 330,000); inhibition, % at 20 µM; AID 493011, 2011;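 active means at least 40% inhibition at 20 µM here, with at most 30% in a related deaminase screen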
MLLE-PAM2 inh: inhibitors of PABP1 MLLE–PAM2 peptide binding, primary screen, biochemical, fluorescence polarization, FITC-PAM2, GST-MLLE; Polyadenylate-binding protein 1 (Homo sapiens), P11940; inhibition, % at 20 µM; actives 0.36% (n = 360,000); in the data active means inhibition above about 35%, passing the limit was not always enough
PHOSPHO1 block: PubChem AID 1565; inhibition, % at 13.3 µM; recombinant PHOSPHO1, absorbance phosphatase assay; actives 1.1% (n = 290,000); Phosphoethanolamine/phosphocholine phosphatase (Homo sapiens), Q8TCT1; in the data active means inhibition above about 60%
eIF4H FP inh: human eIF4H binding inhibitors, primary screen, translation initiation inhibitor project, biochemical, uHTS, fluorescence polarization; Eukaryotic translation initiation factor 4H (Homo sapiens), Q15056; eIF4H fluorescence polarization binding assay; inhibition, % at 35 µM; actives 0.94% (n = 290,000);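 further: calls also rest on retests at 20 µM and on dose response follow-up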
Hits are given with their value; – = inactive; · = no result given; + = active, no number. Unless noted, how the calls were made is not given here.

SMILES	PABP FP inh	A3G deaminase	APOBEC3A inh	MLLE-PAM2 inh	PHOSPHO1 block	eIF4H FP inh
O=C(N/N=C/c1ccc([N+](=O)[O-])o1)c1cn2ccc3ccccc3c2n1	+	–	–	–	–	82
CCCC(=O)Nc1sc(C(=O)OC)c(C)c1C(N)=O	–	–	–	–	76.7	–
COc1ccc(N2CSC3=C(C#N)C(c4cccs4)CC(=O)N3C2)cc1 (stereo unspecified)	+	·	·	–	89.4	15.3
CN1CCCN=C1/C=C/c1cccs1	–	–	–	–	–	–
CCc1nnc(NC(=O)CCC(=O)N2CCN(Cc3ccc(C)cc3C)CC2)s1	·	–	–	–	70	·
COc1ccc(NC(=O)CSc2nc3c(sc4ccccc43)c(=O)n2CCCN2CCCC2)cc1	·	–	–	–	–	·
Clc1ccc(-c2nnc3sc(-c4ccc(Br)o4)nn23)c(Cl)c1	–	–	–	–	–	–
O=c1oc2ccccc2cc1-c1nc2ccccc2o1	–	–	–	–	–	–
COc1ccc(N2CCN(C3CCCN(C(=O)CCN4CCCCO4)C3)CC2)cc1 (stereo unspecified)	–	–	–	–	–	–
CCOC(=O)c1ccc2c(c1)nc(SCC(=O)c1ccco1)n2CC	–	–	–	–	78.9	–
CCCCC(=O)Nc1ccc(C(=O)N(CC)c2ccccc2C)cc1	–	–	–	–	66	–
O=C(NCCCl)Nc1ccccc1OCCOc1ccccc1NC(=O)NCCCl	–	–	–	–	–	–
COC(=O)c1sc2nc(CSc3ccc(Br)cc3)[nH]c(=O)c2c1C	+	–	–	–	–	51.2
O=C(c1ccc2snnc2c1)N1CCSCC1	–	–	–	–	99	–
Cc1ccc(Cc2c(-c3ccc(F)cc3)nc3c(Cl)cc(C(F)(F)F)cn23)cc1	·	·	·	–	·	·
C[C@H]1CN([C@@H](C)CO)C(=O)CCCn2nncc2CO[C@H]1CN(C)S(=O)(=O)c1ccccc1F	·	·	·	–	·	·
Cc1oc(-c2ccc(Cl)cc2)cc1-c1nn2c(-c3ccoc3C)nnc2s1	+	–	–	–	–	85.1
N#Cc1sc(NCc2ccccc2)nc1Cl	–	–	–	–	61.5	–
COC(=O)c1ccc(CSc2nnc(Nc3ccccc3OC)s2)o1	–	–	–	·	67.3	–
CCc1ccccc1NC(=O)CN(C)C(=O)c1cccc(S(=O)(=O)N2CCCCCC2)c1	·	–	–	–	·	·
CCC(CC)C(=O)c1c[nH]c(C(=O)NCCCN2CCOCC2)c1	–	–	–	–	66	–
COc1cccc(Cn2cnc3c(N)c(C)c(C)cc32)c1	–	–	–	–	–	–
COC(=O)c1c(NC(=O)C2C3CCC(C3)C2C(=O)O)sc2c1CCCCC2 (stereo unspecified)	–	–	–	41	–	–
Cc1cc(C)n2c(SC/C(O)=C(\C#N)c3nc4ccccc4[nH]3)nnc2n1	+	–	–	–	–	79.7
CC(=O)NCCNC(=O)C1CCCCN1S(=O)(=O)c1ccccc1 (stereo unspecified)	–	–	–	–	–	–
SMILES	PABP FP inh	A3G deaminase	APOBEC3A inh	MLLE-PAM2 inh	PHOSPHO1 block	eIF4H FP inh
COc1cccc(C(=O)C2CCCN(Cc3cccc(-n4cccn4)c3)C2)c1 (stereo unspecified)	–	–	–	–	–	–
O=c1[nH]c(CN2CCCCC2)ccc1O	·	·	·	45.0	·	·
CC[C@@H](C)C(N)c1cn([C@@H](CCC(=O)O)C(=O)N2CCNCC2)nn1 (stereo partly specified)	–	–	–	–	–	–
C[C@@H](C(=O)N1CCN(C(=O)OC(C)(C)C)CC1)n1cc(CCC(=O)O)nn1	–	–	–	–	–	–
COCCNC(=O)C(=O)N/N=C/c1cccs1	–	–	–	–	64.7	–
COc1ccc(-n2cnnc2SCC(=O)c2cc(C)n(Cc3cccs3)c2C)cc1	–	–	–	–	–	–
COc1ccc(C(C)=O)cc1CSc1ccccn1	–	–	–	–	–	–
Cc1cc(=O)[nH]c(N=N/C(=N/Nc2ccc(O)cc2)c2ccccc2)n1	–	–	–	–	92	–
N#CC(c1ccccc1)C(CC(=NO)c1ccccc1)c1ccccc1 (stereo unspecified)	·	·	·	–	·	·

From PubChem BioAssay
